# Bioassay records deposited in PubChem by National Center for Advancing Translational Sciences (NCATS).
# Hits are enriched below; roughly 19% of the tested compounds scored in any of these assays.
# CHX counter: Cycloheximide Counterscreen for Small Molecule Inhibitors of Shiga Toxin; 300,000 compounds, 12% hits; max response, %; cell reporter, cycloheximide protein synthesis inhibition counterscreen; in the data active = max response mostly above about 13%, no sharp cut-off; inactive = mostly below about 14%; note: read at 38.3 µM for the half of the compounds with a filed dose; 0% is about no effect
# Pf growth 48h: Primary qHTS for delayed death inhibitors of the malarial parasite plastid, 48 hour incubation; P. falciparum luciferase growth in erythrocytes, 48 h; Potency, µM (series often up to 28.7 µM), inactives show at the top dose activity change, negative = inhibition, actives largely listed as inhibitors; 310,000 compounds, 5.9% hits; AID 504832, 2011; note: potency is the fitted concentration of half-maximal effect; % is set by controls: 0 for no effect and ±100 for the full control effect
#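 Read-out is firefly luciferase luminescence from an integrated reporter in P. falciparum, so falling signal marks reduced parasite growth. Infected erythrocytes were at 2% hematocrit and 0.1% parasitemia (final) in Albumax-supplemented RPMI 1640.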
# Shiga toxin inh: A qHTS for Small Molecule Inhibitors of Shiga Toxin; AID 2315, 2010; inhibition, % at 38.7 µM; 290,000 compounds, 9.2% hits; Vero cells, Shiga toxin protein synthesis inhibition reporter; in the data active = inhibition mostly above about 28%, no sharp cut-off; inactive = mostly below about 43%; note: 0% is about no effect
# MARV entry inh: qHTS for inhibitors of binding or entry into cells for Marburg Virus; Marburg virus pseudotyped entry inhibition, cell reporter; Potency, µM (series often up to 37.8 µM), for the others: top-dose activity change, negative = inhibition, hits mostly inhibitors; 300,000 compounds, 1.8% hits; AID 540276, 2011; calls by dose curve; tested in HEK293 cells; note: potency is the fitted concentration of half-maximal effect; % is set by controls: 0 for no effect and ±100 for the full control effect
# Pf growth 96h: Primary qHTS for delayed death inhibitors of the malarial parasite plastid, 96 hour incubation; P. falciparum luciferase reporter growth, 96 h; Potency, µM (series often up to 28.7 µM), for the others: at the top dose activity change, negative = inhibition, usual class: inhibitors; 320,000 compounds, 6.9% hits; note: potency is the fitted concentration of half-maximal effect; % is set by controls: 0 for no effect and ±100 for the full control effect
#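 Delayed-death screen, second-generation endpoint: infected erythrocytes, 2% hematocrit, 0.05% parasitemia final; 96 hours at 37 C, 5% CO2; luciferase detection reagent; luminescence decrease equals reduced growth.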
# Lassa entry inh: qHTS for Inhibitors of binding or entry into cells for Lassa Virus | Lassa virus pseudotype entry inhibition, cell reporter | Potency, µM (titrated, usually from 37.9 µM), for the others: at the highest dose activity change, negative = inhibition, actives largely listed as inhibitors | 300,000 compounds, 1.2% hits; calls by dose curve; tested in HEK293 cells; note: potency is the fitted concentration of half-maximal effect; % is set by controls: 0 for no effect and ±100 for the full control effect; nearly all actives have a fitted effect of over 50% in size
# * marks the source's active call; other numbers are inactive results; i = inactive; ? = inconclusive; . = not tested or not shown; [ ] = remark or other dose. Unless noted, calls come from the whole dose curve; as a rule, active = well fitted inhibition curve with a large enough effect; inconclusive = small, poorly fitted or top-dose-only effect, or another doubt; inactive = no such curve, though single readings can be large or run the other way.
SMILES,CHX counter,Pf growth 48h,Shiga toxin inh,MARV entry inh,Pf growth 96h,Lassa entry inh
O=S(N1CCCCC1)C12CC3CC(CC(C3)C1)C2 (stereo unspecified),-6,24%,2,7%[46.1 µM],-3%,0%
c1ccc(-c2cccc(-c3ccccn3)n2)nc1,31*,1.5µM*,91*,2.1µM*,40%,2.1µM*
CCN(CC)S(=O)(=O)c1ccc(N2CCOCC2)c(NC(=O)c2ccc(N3CCCC3=O)cc2)c1,.,7.4µM*,.,?,15µM*,?
CC(C)c1nnc(NC(=O)c2ccc3ccccc3c2)s1,51*,263%,108*,?,167%,?
CC(C)c1ccc(S(=O)(=O)/N=C2/C=CC(=O)c3ccccc32)cc1,15,8.3µM*,6,.,58%,.
CCc1cc(=S)n2c([nH]c3ccccc32)c1C#N,9,12%,52*,?,8%,?
COc1ccc(/C=C/c2onc(C)c2S(=O)(=O)N2CCC(C(=O)N3CCCCCC3)CC2)cc1,6,4.1µM*,2,?,?,?
CCc1ccc(-c2nn(Cc3ccccc3)cc2C=O)cc1,50*,156%,90*,?,282%,-8%
CCOC(=O)N1CCN(C(=O)/C=C/c2ccc(C(C)(C)C)cc2)CC1,5,0%,-12,15%,170%,-18%
CCN(CCCNC(=O)c1cc2c(-c3cccc(OC)c3)nn(C)c2s1)Cc1ccccc1,0,2.3µM*,-5,?,9%,?
COc1cccc(/C=C/C(=O)Nc2ccc(N3CCOCC3)cc2)c1OC,18*,23%,51,?,44%,2%[46.1 µM]
CN1/C(=C/c2cccc[n+]2CCO)Sc2ccccc21,1,?,-9,-24%,?,-1%
NC(=O)c1oc2ccccc2c1NC(=O)c1ccco1,-2,12%,-4,.,-1%,.
O=C1CC(Cc2ccccc2)C(=O)N1c1ncccn1 (stereo unspecified),53*,166%,103*,11%[46.1 µM],?,7%[46.1 µM]
O=C1C(=O)c2ccccc2C(O)=C1CC=C(Cl)Cl,.,.,.,?,.,3.2µM*
CC(=O)c1ccc(N=Nc2ccc(N)cc2)cc1,28*,152%,56*,.,i,.
O=C(NC(NC(=S)Nc1ccccc1)C(Cl)(Cl)Cl)c1cccc(Cl)c1 (stereo unspecified),11,?,16,?,13µM*,?
COc1cccc(OC)c1C(=O)Nc1nc(-c2ccccc2)cs1,4,?,.,-10%[46.1 µM],3%,-7%[46.1 µM]
CC(Sc1nc2ccccc2c(=O)n1C)C(=O)N(C)C1CCCCC1 (stereo unspecified),.,1.9µM*,.,?,?,?
COC(=O)c1ccc(NC(=O)c2cccc(NC(=O)c3ccco3)c2)cc1,-2,-15%,-11,?,?,3%
O=C(NCc1ccccc1)/C(=C/c1ccccc1)NC(=O)c1ccco1,0,14%,-4,2%[46.1 µM],?,.
CCOc1ccc(-c2nc(C#N)c(N3CCN(CC)CC3)o2)cc1,-9,-9%,-23,11%,224%,-1%
O=C(CSc1ccc(-c2ccco2)nn1)c1cccc([N+](=O)[O-])c1,-5,?,20,-6%,13µM*,-5%
Cc1c(C(=O)NCCc2ccccc2)oc2ccc(S(=O)(=O)N3CCC4(CC3)OCCO4)cc12,-3,?,14,?,?,23µM*
CCCN1CCN(C(=O)c2cc(COc3ccc(F)c(F)c3)on2)CC1,29*,20%,40*,.,0%,.
SMILES,CHX counter,Pf growth 48h,Shiga toxin inh,MARV entry inh,Pf growth 96h,Lassa entry inh
Cc1cc(NC(=O)c2ccc3c(c2)OCCO3)ccc1NC(=O)c1cc2ccccc2o1,16*,21%,71*,.,?,.
Cc1cccc(-c2cc(=O)c(C(=O)O)cn2-c2ccc(F)cc2F)c1,-2,41%,-2,.,23%,.
CCCCCCOc1ccc(C(=O)O)cc1,16*,14%,42*,.,4%,.
OC1CCN(Cc2nc(Cc3ccccc3Cl)no2)CC1,-2,39%,16,19%[46.1 µM],-21%,-2%[46.1 µM]
CCCCn1c(=O)[nH]c(=O)c2c1nc(-c1cc(Br)ccc1OC)n2C,-2,?,11,7%[46.1 µM],?,-13%
C/C(=N\Nc1ccc(C(=O)O)cc1)c1ccc(Br)cc1,21*,352%,42*,.,158%,.
CC1Cc2ccccc2N1S(=O)(=O)c1ccc2c(c1)n(C)c(=O)c(=O)n2C (stereo unspecified),-3,9.3µM*,-9,-10%,?,5%
O=C(CSc1ncn(-c2ccccc2)n1)Nc1ccc2c(c1)OCO2,-2,10%,22,?,?,7%
O=C(O)COc1ccccc1/C=N/NC(=O)CSc1nc2ccccc2s1,9,43%,47,.,6%,.
Cc1cccc(OCC(=O)N/N=C/c2ccc(N(C)C)cc2)c1,0,13%,26,-3%,9%,?
CC(C)N1CCN(Cc2ccc3c(c2)OCCO3)CC1CCO (stereo unspecified),-1,21%,-10,.,1%,.
Cc1onc(-c2ccccc2Cl)c1-c1nc(-c2ccncc2)no1,-3,.,6,-18%,12µM*,1%
O=C(N/N=C/c1ccccn1)c1ccc(NC(=O)c2cccc([N+](=O)[O-])c2)cc1,0,-28%,9,?,?,6%
O=C(NCC(c1ccco1)N1CCCC1)c1sc2ccccc2c1Cl (stereo unspecified),11,-13%,-2,.,?,.
O=C(O)c1cc(-c2ccc(/C=N/Nc3ccc(Cl)cc3)o2)ccc1Cl,2,11%,14,7%,98%,5%
O=S1(=O)CCC(NC(=S)Nc2ccccc2)C1 (stereo unspecified),-2,-2%,-6,-8%[14.2 µM],3%,12%
Cc1cc(C)c2nc(NC(=O)c3ccc(OCC4CCCO4)cc3)sc2c1 (stereo unspecified),31*,107%,65*,?,?,7%
CC1=C(C(=O)Nc2ccccc2C)C(c2cccnc2)n2nc(SCc3ccccc3F)nc2N1 (stereo unspecified),.,.,.,9%[46.1 µM],.,?
COc1ccc(C(=O)NCC(=O)OCC(=O)N2N=C(c3ccc(Cl)cc3)CC2c2ccco2)cc1OC (stereo unspecified),12,11%,-7,3%,20%,?
CCOc1ccccc1NC(=O)CSc1nnc(-c2cnccn2)n1CC,7,-26%,-9,-27%,.,0%
O=C(c1cc(N2C(=O)C3C4CCC(C4)C3C2=O)ccc1Cl)N1CCN(c2ccc(F)cc2)CC1 (stereo unspecified),-1,-2%,11,?,?,5%
CCN1CC(CNC(=O)c2ccc3nc(Cc4cccc(Cl)c4)oc3c2)CC1=O (stereo unspecified),-1,1%,-12,.,33%,.
COc1ccc(CNC2CCCCC2C)c(OC)c1 (stereo unspecified),-9,4%,-21,-26%,.,0%
CN1CSC(=S)N(C)C1,0,15%,1,-14%,19%,-12%
